We go through eight compounds from PubChem BioAssay (NCI).

Common to all, as to assay: NCI-60 one-dose screen, 48 h (100 = growth as untreated, 0 = no growth, -100 = all killed)
One assay deals with K-562 leukemia. The note with it: 10 µM unless noted.
A further assay deals with MALME-3M melanoma. The note with it: 10 µM unless noted.
The test system of the next assay is MDA-MB-231 breast. The note with it: 10 µM unless noted.
A further assay relates to RXF 393 renal. The note with it: 10 µM unless noted.
The next assay concerns SF-268 CNS. The note with it: 10 µM unless noted.
A further assay has as its system SF-295 CNS. The note with it: 10 µM unless noted.
A further assay deals with SF-539 CNS. The note with it: 10 µM unless noted.
A further assay deals with UACC-257 melanoma. The note with it: 10 µM unless noted.
The subject of another assay is M14 melanoma. The note with it: 10 µM unless noted.
For another assay, the system named is HCT-15 colon. The note with it: 10 µM unless noted.
The test system of a further assay is HT29 colon. The note with it: 10 µM unless noted.
In another assay the test system is SNB-75 CNS. The note with it: 10 µM unless noted.
The next assay concerns SNB-19 CNS. The note with it: 10 µM unless noted.
The subject of another assay is U251 CNS. The note with it: 10 µM unless noted.
The test system of the next assay is PC-3 prostate. The note with it: 10 µM unless noted.
The next assay concerns SK-MEL-5 melanoma. The note with it: 10 µM unless noted.
A further assay relates to UACC-62 melanoma. The note with it: 10 µM unless noted.
In the next assay the test system is LOX IMVI melanoma. The note with it: 10 µM unless noted.
Another assay relates to SK-MEL-28 melanoma. The note with it: 10 µM.
A further assay concerns SK-MEL-2 melanoma. The note with it: 10 µM unless noted.

Compounds without any hit were thinned out: in the full panel of roughly 83,000, 20% have a hit.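 For each line, cells grew in 96-well plates with the test compound present at a single concentration for 48 hours.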 Values without a mark were called inactive. The source made the active and inactive calls. Rule for the calls: active = growth percent below 10; inactive = the rest.

Take `CC(C)c1ccc(S(=O)(=O)NC(=O)NC2CCCC2)cc1`: the growth in the assay on K-562 leukemia is 103%; in the assay with MALME-3M melanoma, 97.1%; in the assay on MDA-MB-231 breast, 102%; in the assay on RXF 393 renal it was 115%; with SF-268 CNS it was 101%; in the assay with SF-295 CNS, 97.7%. Besides, the growth in the assay on SF-539 CNS is 96.1%; in the assay on UACC-257 melanoma it was 95.7%; in the assay with M14 melanoma it was -52.9% (active); in the assay with HCT-15 colon, 97.3%; in the assay on HT29 colon it was 108%; in the assay on SNB-75 CNS, 101%. The growth in the assay on SNB-19 CNS was 100%; in the assay on U251 CNS it was 101%; with PC-3 prostate, 99.9%; with SK-MEL-5 melanoma it was 101%; with UACC-62 melanoma it was 94.7%; in the assay on LOX IMVI melanoma, 97.7%. In addition, the growth is 103% in the assay with SK-MEL-28 melanoma and 110% in the assay with SK-MEL-2 melanoma.
As for `COc1c2ccoc2c(/C=C/C=O)c2oc(-c3ccccc3)cc(=O)c12`, the growth in the assay on K-562 leukemia was 24.1%; in the assay with MALME-3M melanoma it was 98%; in the assay on MDA-MB-231 breast it was 66.3%; in the assay on RXF 393 renal, 79%; in the assay with SF-268 CNS it was 39.8%; with SF-295 CNS, 51.3%. Besides, the growth was 38.3% in the assay on SF-539 CNS; 108% with UACC-257 melanoma; 70.8% with M14 melanoma; 3.15% (active) in the assay on HCT-15 colon; 87.1% with HT29 colon; 95.2% with SNB-75 CNS. Also, the growth in the assay on SNB-19 CNS was 87.1%; in the assay on U251 CNS it was 16.3%; with PC-3 prostate, 37.9%; in the assay with SK-MEL-5 melanoma, 48.6%; with UACC-62 melanoma, 83%; in the assay with LOX IMVI melanoma, -41% (active). The results for the growth in the assay on SK-MEL-28 melanoma and in the assay on SK-MEL-2 melanoma were 102% and 78.2%, respectively.
Regarding `OCCNc1nc(Nc2ccc(C3=NN(c4cc(Cl)cc(Cl)c4)C(c4ccc(C(F)(F)F)cc4)C3)cc2)nc(N2CCOCC2)n1` (stereo not given), the growth in the assay on K-562 leukemia was 53.9%; in the assay on MALME-3M melanoma, 90%; in the assay on MDA-MB-231 breast it was 59.7%; in the assay on RXF 393 renal, 19.7%; in the assay with SF-268 CNS, 74.1%; with SF-295 CNS, 71%. For the same compound, the growth in the assay with SF-539 CNS was 54.3%; in the assay with UACC-257 melanoma, 94.5%; with M14 melanoma, 90.5%; with HCT-15 colon it was 49.3%; with HT29 colon it was 55.9%; with SNB-75 CNS, 68.4%. Further, the growth in the assay on SNB-19 CNS is 87.6%; with U251 CNS, 63.4%; in the assay on PC-3 prostate it was 62.9%; in the assay on SK-MEL-5 melanoma, 76%; in the assay with UACC-62 melanoma, 69.7%; with LOX IMVI melanoma it was 44.8%. Moreover, the growth in the assay on SK-MEL-28 melanoma is 81.4%; in the assay with SK-MEL-2 melanoma, 116%.
Consider `COc1cc(NC(=O)CCSc2nc3ccccc3c(=O)n2CCc2ccccn2)cc(OC)c1OC`, for which the growth is 94.8% in the assay with K-562 leukemia; 59% in the assay with MALME-3M melanoma; 80.2% with MDA-MB-231 breast; 75.2% in the assay with RXF 393 renal; 80.8% in the assay with SF-268 CNS; 88.4% in the assay on SF-295 CNS. The growth in the assay with SF-539 CNS was 73.7%; in the assay on UACC-257 melanoma, 93.2%; with M14 melanoma it was 103%; with HCT-15 colon it was 96.4%; with HT29 colon, 102%; in the assay on SNB-75 CNS it was 8.5% (active). The growth is 98.6% in the assay with SNB-19 CNS; 85.1% in the assay with U251 CNS; 81.6% in the assay with PC-3 prostate; 87.8% in the assay with SK-MEL-5 melanoma; 84% in the assay on UACC-62 melanoma; 94.8% in the assay with LOX IMVI melanoma. Besides, the growth with SK-MEL-28 melanoma was 83.3%; in the assay with SK-MEL-2 melanoma it was 92.4%.
On to `Nc1ccc(-n2c(=O)oc3ccc(Cl)cc3c2=O)c(Cl)c1`, for which the growth was 7.44% (active) in the assay with K-562 leukemia; -29.6% (active) in the assay with MALME-3M melanoma; -25.6% (active) with MDA-MB-231 breast; -6.99% (active) in the assay on RXF 393 renal; 3.88% (active) in the assay with SF-268 CNS; -58% (active) in the assay on SF-295 CNS. For the same compound, the growth in the assay with SF-539 CNS was -5.36% (active); with UACC-257 melanoma it was -21.1% (active); in the assay on M14 melanoma, -11.2% (active); with HCT-15 colon, 1.16% (active); in the assay with HT29 colon it was 3.86% (active); in the assay on SNB-75 CNS it was -41.3% (active). The growth in the assay with SNB-19 CNS was 16.2%; in the assay with U251 CNS, -8.77% (active); with PC-3 prostate it was 2.14% (active); in the assay with SK-MEL-5 melanoma it was -83.9% (active); in the assay on UACC-62 melanoma, -34.9% (active); in the assay on LOX IMVI melanoma it was 0.455% (active). In addition, the growth in the assay with SK-MEL-28 melanoma is -10.6% (active); in the assay on SK-MEL-2 melanoma, -31.6% (active).
Turning to `Nc1nc2c(ncn2[C@@H]2O[C@H](CS)[C@@H](O)[C@H]2O)c(=O)[nH]1`, the growth was 97.2% in the assay on K-562 leukemia; 97.5% in the assay with MALME-3M melanoma; 99.3% in the assay with MDA-MB-231 breast; 111% with RXF 393 renal; 99.7% with SF-268 CNS; 98.2% with SF-295 CNS. In addition, the growth in the assay on SF-539 CNS was 102%; in the assay on UACC-257 melanoma, 94.7%; with M14 melanoma, 102%; in the assay on HCT-15 colon, 101%; in the assay with HT29 colon it was 99.9%; with SNB-75 CNS it was 92.6%. The growth with SNB-19 CNS is 95.3%; in the assay on U251 CNS it was 99.3%; in the assay with PC-3 prostate, 101%; in the assay on SK-MEL-5 melanoma, 97%; with UACC-62 melanoma it was 93.6%; with LOX IMVI melanoma it was 96.9%. For the same compound, the figures for the growth with SK-MEL-28 melanoma and with SK-MEL-2 melanoma were 98.6% and 120%, respectively.
In the case of `Nc1n[nH]c2ccc([C@@H]3Nc4ccc5[nH]ncc5c4[C@H]4[C@H]5CCC(C5)[C@H]43)cc12`, the growth was 9.58% (active) with K-562 leukemia; 52.2% in the assay on MALME-3M melanoma; 11.8% in the assay with MDA-MB-231 breast; 25.6% with RXF 393 renal; 25% in the assay with SF-268 CNS; 14% in the assay on SF-295 CNS. Further, the growth in the assay with SF-539 CNS is -15.8% (active); in the assay with UACC-257 melanoma, 69.4%; with M14 melanoma, 8.3% (active); in the assay with HCT-15 colon it was 16.5%; with HT29 colon it was 2.25% (active); in the assay on SNB-75 CNS, 11.4%. Moreover, the growth is 33.4% in the assay on SNB-19 CNS; 20.1% in the assay with U251 CNS; 25.6% in the assay on PC-3 prostate; 16.9% with SK-MEL-5 melanoma; 40.5% in the assay on UACC-62 melanoma; 14.7% in the assay with LOX IMVI melanoma. Moreover, the growth was 57.7% in the assay with SK-MEL-28 melanoma and 29.5% in the assay with SK-MEL-2 melanoma.
On to `COc1ccc2oc(=O)cc(Cn3cc(Cn4cnc5c4c(=O)n(C)c(=O)n5C)nn3)c2c1`, for which the growth is 103% in the assay on K-562 leukemia; 91.5% with MALME-3M melanoma; 98% in the assay on MDA-MB-231 breast; 120% with RXF 393 renal; 100% in the assay on SF-268 CNS; 102% in the assay with SF-295 CNS. Further, the growth in the assay on SF-539 CNS is 94%; with UACC-257 melanoma, 98%; in the assay on M14 melanoma, 100%; in the assay with HCT-15 colon it was 105%; with HT29 colon it was 99%; in the assay on SNB-75 CNS, 93.8%. For the same compound, the growth in the assay on SNB-19 CNS was 99.5%; in the assay on U251 CNS, 101%; in the assay on PC-3 prostate, 102%; with SK-MEL-5 melanoma it was 98.9%; in the assay on UACC-62 melanoma, 91.7%; with LOX IMVI melanoma it was 98.2%. In addition, the growth in the assay with SK-MEL-28 melanoma is 105%; in the assay on SK-MEL-2 melanoma, 106%.
